Experimental data published in PubChem BioAssay (NCI).
This is part of a sample that, as a whole, favours compounds with a hit. Of some 83,000 tested, about 20% had one in any assay.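 96-well plates, one dose, 48 hours. Percent growth reported; active if below 10.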 The source made the active and inactive calls.

What was measured:
Test in all cases: NCI-60 one-dose screen, 48 h (100 = growth as untreated, 0 = no growth, -100 = all killed)
Conditions in all cases: 10 µM unless noted
HCT-15 colon = tested on: HCT-15 colon
HT29 colon = tested on: HT29 colon
SNB-75 CNS = tested on: SNB-75 CNS
SNB-19 CNS = tested on: SNB-19 CNS
U251 CNS = tested on: U251 CNS
PC-3 prostate = tested on: PC-3 prostate
SK-MEL-5 melanoma = tested on: SK-MEL-5 melanoma
UACC-62 melanoma = tested on: UACC-62 melanoma
LOX IMVI melanoma = tested on: LOX IMVI melanoma
SK-MEL-28 melanoma = tested on: SK-MEL-28 melanoma

Measured: growth

O=C(CCCCCCNC(=O)C(O)(O)C(F)(F)F)Nc1ncc(-c2ccccc2)s1
active: HCT-15 colon 2.35% | HT29 colon 4.15% | SNB-19 CNS 6.24% | U251 CNS -62.6% | SK-MEL-5 melanoma -67.2% | UACC-62 melanoma -76.6% | LOX IMVI melanoma -78.2% | SK-MEL-28 melanoma -19.6%
inactive: SNB-75 CNS 35.1% | PC-3 prostate 22.7%

O=C(CSc1nc2ccccc2c(=O)n1-c1ccccc1)Nc1ccc(S(=O)(=O)Nc2nccs2)cc1
inactive: HCT-15 colon 66.5% | HT29 colon 69.5% | SNB-75 CNS 57.4% | SNB-19 CNS 43.7% | PC-3 prostate 91% | SK-MEL-5 melanoma 66.5% | UACC-62 melanoma 71.4% | LOX IMVI melanoma 36.5% | SK-MEL-28 melanoma 76.3%
active: U251 CNS 2.78%

N#Cc1cccc(-c2cc(-c3ccc4c(c3)OCCO4)[nH]n2)c1
inactive: HCT-15 colon 23.2% | HT29 colon 11.2% | SNB-75 CNS 10.6% | SNB-19 CNS 36.6% | U251 CNS 30.2% | PC-3 prostate 39.7% | SK-MEL-5 melanoma 12.1% | UACC-62 melanoma 41.7% | LOX IMVI melanoma 46% | SK-MEL-28 melanoma 55.9%

CCc1cc(O)ccc1Nc1cc(-c2ccc(-n3cccn3)cc2)[nH]n1
inactive: HCT-15 colon 33.6% | HT29 colon 77.4% | SNB-75 CNS 117% | SNB-19 CNS 69% | U251 CNS 82.5% | PC-3 prostate 60.9% | SK-MEL-5 melanoma 49.2% | UACC-62 melanoma 43.2% | LOX IMVI melanoma 26.1% | SK-MEL-28 melanoma 80.8%

CNc1sc(S(=O)(=O)NC)nc1S(=O)(=O)c1ccc(C)cc1
inactive: HCT-15 colon 94.2% | HT29 colon 107% | SNB-75 CNS 88.3% | SNB-19 CNS 96% | U251 CNS 95.8% | PC-3 prostate 96.7% | SK-MEL-5 melanoma 98.4% | UACC-62 melanoma 91.3% | LOX IMVI melanoma 96.1% | SK-MEL-28 melanoma 102%

CCOP(=O)(OCC)OC[C@]12CC[C@@H](C)[C@H](C)C1C1=CC[C@@H]3[C@@]4(C)CCCNC(C)(C)[C@@H]4CC[C@@]3(C)[C@]1(C)CC2 (stereo not given in full)
active: HCT-15 colon -8.25% | HT29 colon -30.6% | U251 CNS -59.1% | SK-MEL-5 melanoma -8.29% | UACC-62 melanoma -12.6% | LOX IMVI melanoma -86.3% | SK-MEL-28 melanoma -2.47%
inactive: SNB-75 CNS 66.8% | SNB-19 CNS 17% | PC-3 prostate 10.9%

CN1CCN(c2ccc(Nc3nc(NCCCNS(=O)(=O)c4cccc(F)c4)c4sccc4n3)cc2)CC1
active: HT29 colon -68.7% | U251 CNS 6.85% | SK-MEL-5 melanoma -77.6% | UACC-62 melanoma 0.267% | LOX IMVI melanoma -58.1% | SK-MEL-28 melanoma -77.4%
inactive: HCT-15 colon 17.3% | SNB-75 CNS 82.1% | SNB-19 CNS 48.7% | PC-3 prostate 63.1%

COC(=O)N1CCN(CCNCc2ccc(NC(=O)c3ccc(C)c(C#Cc4cnc5cccnn45)c3)cc2C(F)(F)F)CC1
active: HCT-15 colon 6.88% | SK-MEL-5 melanoma -75.2% | LOX IMVI melanoma -79.5%
inactive: HT29 colon 17.3% | SNB-75 CNS 17.4% | SNB-19 CNS 59.6% | U251 CNS 36.2% | PC-3 prostate 25.5% | UACC-62 melanoma 39.3% | SK-MEL-28 melanoma 12%

Cc1ccc(NC2=C(Cl)C(=O)c3nc(C)ccc3C2=O)c(C)c1
inactive: HT29 colon 80.5% | SNB-75 CNS 87.9% | SNB-19 CNS 30.5% | U251 CNS 22.6% | PC-3 prostate 22.6% | UACC-62 melanoma 18.5% | SK-MEL-28 melanoma 30.9%
active: HCT-15 colon -57.7% | SK-MEL-5 melanoma -50.2% | LOX IMVI melanoma -29.2%

Clc1ccc2[nH]cc(-c3nn4cc(-c5cccnc5)nc4s3)c2c1
inactive: HCT-15 colon 95.1% | HT29 colon 98.7% | SNB-75 CNS 90.5% | SNB-19 CNS 100% | U251 CNS 93.8% | PC-3 prostate 88.6% | SK-MEL-5 melanoma 96.2% | UACC-62 melanoma 90.1% | LOX IMVI melanoma 123% | SK-MEL-28 melanoma 101%

O=C(/C=C/c1cc(Cl)ccc1Cl)Nc1ncc(Cc2ccc(Cl)cc2)s1
active: HCT-15 colon 7.86% | HT29 colon -22.8% | SNB-75 CNS 0.161% | U251 CNS 2.48% | SK-MEL-5 melanoma 5.45% | LOX IMVI melanoma -37.3%
inactive: SNB-19 CNS 19.1% | PC-3 prostate 27.3% | UACC-62 melanoma 29.1% | SK-MEL-28 melanoma 52.6%

CC1(C)C=Cc2cc(/C(N)=N/C(N)=N/c3nc4ccccc4s3)ccc2O1
active: LOX IMVI melanoma -56.3%
inactive: HCT-15 colon 57.7% | HT29 colon 95.1% | SNB-75 CNS 101% | SNB-19 CNS 96.6% | U251 CNS 89.8% | PC-3 prostate 34.7% | SK-MEL-5 melanoma 87.9% | UACC-62 melanoma 96.7% | SK-MEL-28 melanoma 108%

O=c1c2cc(-c3ccc(F)cc3F)ccc2n(O)c(=O)n1-c1cccc(C(F)(F)F)c1
active: SNB-75 CNS -19.4% | U251 CNS 5.79% | PC-3 prostate -0.871% | SK-MEL-5 melanoma -59.7% | UACC-62 melanoma -0.381%
inactive: HCT-15 colon 10.5% | HT29 colon 62.9% | SNB-19 CNS 10.5% | LOX IMVI melanoma 12.5% | SK-MEL-28 melanoma 27.2%

CC(=O)Nc1nc(C)c(-c2csc(Nc3ccccc3)n2)s1
inactive: HCT-15 colon 16.4% | HT29 colon 28.7% | SNB-75 CNS 38.3% | SNB-19 CNS 35.8% | U251 CNS 40.8% | PC-3 prostate 31.8% | UACC-62 melanoma 21.4% | LOX IMVI melanoma 21.4% | SK-MEL-28 melanoma 38.1%
active: SK-MEL-5 melanoma 9.06%

Brc1ccc(-c2cc(-c3ccc4c(c3)OCCO4)n[nH]2)s1
active: SNB-75 CNS 7.95%
inactive: HCT-15 colon 19.2% | HT29 colon 11.1% | SNB-19 CNS 42.6% | U251 CNS 27.8% | PC-3 prostate 50% | SK-MEL-5 melanoma 12.1% | UACC-62 melanoma 49.5% | LOX IMVI melanoma 41.7% | SK-MEL-28 melanoma 57.8%

COc1ccc(/C(=N\N=C(N)N)c2ccc(Cl)cc2)cc1OC
inactive: HCT-15 colon 77.3% | HT29 colon 54.9% | SNB-75 CNS 46.2% | SNB-19 CNS 72.9% | U251 CNS 72.4% | PC-3 prostate 44% | SK-MEL-5 melanoma 93% | UACC-62 melanoma 80.2% | LOX IMVI melanoma 58.3% | SK-MEL-28 melanoma 96.5%

CN1CCN(Cc2ccc(NC(=O)c3cncc(C#Cc4cnc5ccc(N)nn45)c3)cc2C(F)(F)F)CC1
inactive: HCT-15 colon 49.5% | SNB-75 CNS 57.7% | SNB-19 CNS 35% | U251 CNS 54.6% | PC-3 prostate 36.9% | SK-MEL-5 melanoma 60.8% | UACC-62 melanoma 70.8% | SK-MEL-28 melanoma 41.2%
active: HT29 colon 5.96% | LOX IMVI melanoma -63%

CC(=O)/C(N=Nc1ccc2oc(=O)ccc2c1)=C(\C)O
inactive: HCT-15 colon 16.5% | HT29 colon 24.4% | SNB-75 CNS 67.8% | SNB-19 CNS 29% | U251 CNS 23.3% | PC-3 prostate 20.7% | UACC-62 melanoma 33.8% | LOX IMVI melanoma 19% | SK-MEL-28 melanoma 47.3%
active: SK-MEL-5 melanoma 9.01%

Cn1c(SCC(=O)c2ccc(Br)cc2)nc2ccccc2c1=O
inactive: HCT-15 colon 99.5% | HT29 colon 101% | SNB-75 CNS 94.3% | SNB-19 CNS 100% | U251 CNS 103% | PC-3 prostate 96.5% | SK-MEL-5 melanoma 92.5% | UACC-62 melanoma 77.5% | LOX IMVI melanoma 95.9% | SK-MEL-28 melanoma 97.3%

Fc1ccc2nc(-c3cnn4cccnc34)sc2c1
inactive: HCT-15 colon 76.9% | HT29 colon 97.9% | SNB-75 CNS 68.5% | SNB-19 CNS 82.1% | U251 CNS 75.8% | PC-3 prostate 84.3% | SK-MEL-5 melanoma 90% | UACC-62 melanoma 75.4% | LOX IMVI melanoma 92.9% | SK-MEL-28 melanoma 117%

CCN(CC)S(=O)(=O)c1ccc(-c2nc(C(Cl)Cl)nc3cc(-c4ccc(F)cc4)nn23)cc1
active: HT29 colon 4.77%
inactive: HCT-15 colon 23.3% | SNB-75 CNS 56.5% | SNB-19 CNS 40.2% | U251 CNS 17.7% | PC-3 prostate 18.6% | SK-MEL-5 melanoma 83.3% | UACC-62 melanoma 54.2% | LOX IMVI melanoma 32% | SK-MEL-28 melanoma 27.9%

CC(C)(C)OC(=O)Nc1ccc(-c2cccc(Oc3ccc4nnc(Cl)n4n3)c2)cc1
inactive: HCT-15 colon 65% | HT29 colon 84.7% | SNB-75 CNS 126% | SNB-19 CNS 94.9% | U251 CNS 91.2% | PC-3 prostate 51.1% | SK-MEL-5 melanoma 19.5% | UACC-62 melanoma 63.6% | LOX IMVI melanoma 82.9% | SK-MEL-28 melanoma 96.9%

CCS(=O)(=O)Nc1ccc(C(=O)CC2(O)C(=O)Nc3ccccc32)cc1 (stereo not given)
inactive: HCT-15 colon 100% | HT29 colon 113% | SNB-75 CNS 69.2% | SNB-19 CNS 101% | U251 CNS 105% | PC-3 prostate 92.4% | SK-MEL-5 melanoma 99.8% | UACC-62 melanoma 96.9% | LOX IMVI melanoma 94.6% | SK-MEL-28 melanoma 109%

CC1=Cc2ccccc2OC12C=Cc1ccccc1O2 (stereo not given)
inactive: HCT-15 colon 96.8% | HT29 colon 98.2% | SNB-75 CNS 81.4% | SNB-19 CNS 91.1% | U251 CNS 102% | PC-3 prostate 84.9% | SK-MEL-5 melanoma 92.4% | UACC-62 melanoma 83% | LOX IMVI melanoma 90.6% | SK-MEL-28 melanoma 114%

CN1CCN(Cc2ccc(NC(=O)c3cncc(C#Cc4cnc(N)nc4)c3)cc2C(F)(F)F)CC1
inactive: HCT-15 colon 17.2% | HT29 colon 14.3% | SNB-75 CNS 41.5% | SNB-19 CNS 57.4% | U251 CNS 30.3% | PC-3 prostate 35.1% | SK-MEL-5 melanoma 38%
active: UACC-62 melanoma -0.0134% | LOX IMVI melanoma 4.32% | SK-MEL-28 melanoma 2.04%

Fc1ccc(-c2cn3c(-c4c[nH]c5ccc(Br)cc45)csc3n2)cc1
active: SNB-75 CNS -7.44%
inactive: HCT-15 colon 77.8% | HT29 colon 97.9% | SNB-19 CNS 52.6% | U251 CNS 47.8% | PC-3 prostate 73.6% | SK-MEL-5 melanoma 95.2% | UACC-62 melanoma 65.7% | LOX IMVI melanoma 13.1% | SK-MEL-28 melanoma 87.8%
